In one assay the test system is PIM1. As to conditions: concentration: 1 μM, replicates: in singlicate; n = 1.
On to `Fc1cc(Cl)ccc1Nc1ccnc2cc(-c3ccc(CN4CCOCC4)o3)ccc12` [GW560109], for which the “%Inh” value is reported as 0%.

Turning to `Nc1ncc(-c2ccc3nccc(-c4ccncc4)c3c2)cc1S(=O)(=O)N1CCCCC1` [GSK1693850], the “%Inh” value was 8%. On the same count and under the same terms, to `Nc1ncnc2scc(-c3ccc(NC(=O)Cc4cc(F)ccc4F)cc3)c12.O=C(O)C(F)(F)F` [SB-731254-M] belongs 0%.

Another assay deals with PIM2. To be noted: concentration: 1 μM, replicates: in singlicate; n = 1.
For `Cl.Cl.NC(CNC(=O)c1cc(Br)c(-c2ccnc3[nH]ccc23)s1)c1ccccc1` (stereo not drawn) [GSK1322949], the “%Inh” value is 0%.

With `Cl.Cl.NCC(NC(=O)c1cc(-c2cccnc2)c(-c2ccnc3[nH]ccc23)s1)c1ccccc1` (stereo not drawn) [GSK1323434], the “%Inh” value is 0%. Still for that read-out and setting: the same measure for `CC(C)c1nc(-c2ccc(F)c(NS(=O)(=O)c3c(F)cccc3F)c2)c(-c2ccnc(Nc3ccc(N4CCOCC4)nc3)n2)s1` [GSK1804250]: 0%. In the case of `CC(=O)Nc1cn2nc(Oc3cccc(NC(=O)c4cccc(C(F)(F)F)c4)c3)ccc2n1`, the “%Inh” value came out at 9%.

Turning to `COc1cc(Nc2nccc(N3CCC(NS(=O)(=O)c4ccc(NC(C)=O)cc4)CC3)n2)cc(OC)c1OC` [GSK1379825], the “%Inh” value is reported as 0%. For the compound `Cn1cc(-c2cnc(N)c3c(-c4ccc5c(c4)CCN5C(=O)Cc4ccccc4)csc23)cn1` [GSK2593074], the “%Inh” value was found to be 15%. Still for that read-out and setting: the same measure for `Cc1ccc(NC(=O)c2ccnc(N3CCCCC3)c2)cc1-c1ccc(C(=O)NCC2CC2)cc1` [GW775610]: 0%; for `CCn1cnc2c(NCc3ccccc3)ncnc21` [SKF-96418]: 0%. `Cc1ccc(NC(=O)c2cccc(N3CCCCC3)c2)cc1-c1ccc(C(=O)NCC2CC2)cc1` [GSK1917008]: the “%Inh” value is listed as 0%.

These data come from article PMC5540273 (PLoS ONE, 2017).
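Further: KINOMEscan kinase panel screen.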
